Reference: PubChem BioAssay AID1159580 (chemical genetic matrix, 2015)
Where “and” joins values, the source holds several entries; their conditions need not be identical. Equal values may be shown once. The campaign covered roughly 5,500 compounds. About 2,000 (36%) were called active. Not shown: some 18% with an inconclusive outcome. Rule as the data show it: active = normalized growth mostly below about 0.91 (no sharp cut-off); inconclusive = no clear call, values can overlap the other calls; inactive = mostly above about 0.92. Some of the results follow.

Experiment: chemical genetic growth profiling, strain panel (AID 1159580);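 also: tested at 20 µM; growth read once vehicle control cultures reached saturation at 30 °C; 1 = growth at the plate median or of vehicle wells; lower values mean less growth of the strain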
Conditions: S. cerevisiae deletion strains, growth OD

Measured: normalized growth

Cc1cc(C)nc(NS(=O)(=O)c2ccc(N)cc2)n1
inactive: locus YAL013W, strain DEP1, stronger effect = lower value 0.998 | locus YAL021C, strain ccr4, stronger effect = lower value 0.957 | locus YAL026C, strain drs2, stronger effect = lower value 0.974 | locus YAL030W, strain snc1, stronger effect = lower value 0.972 | locus YBL061C, strain skt5, stronger effect = lower value 0.985 | locus YBR009C, strain hhf1, stronger effect = lower value 0.934 | locus YBR021W, strain FUR4, stronger effect = lower value 1.01 | locus YBR023C, strain chs3, stronger effect = lower value 0.982 | locus YBR171W, strain sec66, stronger effect = lower value 0.989 | locus YBR229C, strain ROT2, stronger effect = lower value 0.999 | locus YBR231C, strain swc5, stronger effect = lower value 0.998 | locus YBR279W, strain paf1, stronger effect = lower value 0.982 | locus YCL011C, strain gbp2, stronger effect = lower value 0.96 | locus YCL016C, strain dcc1, stronger effect = lower value 0.966 | locus YCL029C, strain bik1, stronger effect = lower value 0.981 | locus YCL069W, strain vba3, stronger effect = lower value 0.969 | locus YCR088W, strain abp1, stronger effect = lower value 0.965 | locus YDL005C, strain med2, stronger effect = lower value 0.969 | locus YDL035C, strain GPR1, stronger effect = lower value 0.988 | locus YDL040C, strain nat1, stronger effect = lower value 0.98 | locus YDL074C, strain BRE1, stronger effect = lower value 1.01 | locus YDL101C, strain DUN1, stronger effect = lower value 0.99 | locus YDL134C, strain PPH21, stronger effect = lower value 0.996 | locus YDL185W, strain tfp1, stronger effect = lower value 0.938 | locus YDL192W, strain arf1, stronger effect = lower value 0.963 | locus YDR001C, strain nth1, stronger effect = lower value 0.963 | locus YDR069C, strain doa4, stronger effect = lower value 0.991 | locus YDR101C, strain arx1, stronger effect = lower value 1 | locus YDR137W, strain rgp1, stronger effect = lower value 0.981 | locus YDR150W, strain NUM1, stronger effect = lower value 0.999 | locus YDR159W, strain sac3, stronger effect = lower value 0.914 | locus YDR162C, strain NBP2, stronger effect = lower value 0.981 | locus YDR195W, strain ref2 0.959 | locus YDR297W, strain sur2, stronger effect = lower value 0.983 | locus YDR318W, strain mcm21, stronger effect = lower value 0.964 | locus YDR334W, strain swr1, stronger effect = lower value 0.985 | locus YDR335W, strain msn5, stronger effect = lower value 0.977 | locus YDR388W, stronger effect = lower value 0.967 | locus YDR392W, strain spt3, stronger effect = lower value 0.91 | locus YDR502C, strain sam2, stronger effect = lower value 0.98 | locus YEL003W, strain gim4, stronger effect = lower value 0.967 | locus YEL037C, strain rad23, stronger effect = lower value 0.983 | locus YEL061C, strain CIN8 (second series), stronger effect = lower value 0.972 | locus YEL061C, strain CIN8, stronger effect = lower value 1 | locus YER015W, strain faa2, stronger effect = lower value 0.996 | locus YER016W, strain bim1, stronger effect = lower value 0.96 | locus YER110C, stronger effect = lower value 0.99 | locus YER111C, strain swi4, stronger effect = lower value 0.965 | locus YER155C, strain BEM2 (second series), stronger effect = lower value 1.01 | locus YER155C, strain BEM2, stronger effect = lower value 0.996 | locus YER167W, strain BCK2, stronger effect = lower value 0.995 | locus YFR010W, strain ubp6, stronger effect = lower value 0.996 | locus YGL078C, strain dbp3, stronger effect = lower value 0.977 | locus YGL086W, strain mad1, stronger effect = lower value 1 | locus YGL167C, strain pmr1, stronger effect = lower value 0.977 | locus YGL173C, strain kem1, stronger effect = lower value 0.979 | locus YGL227W, strain vid30, stronger effect = lower value 0.988 | locus YGL240W, strain doc1, stronger effect = lower value 1.01 | locus YGL248W, strain PDE1, stronger effect = lower value 0.998 | locus YGL253W, strain hxk2, stronger effect = lower value 0.968 | locus YGR135W, strain pre9, stronger effect = lower value 0.995 | locus YGR229C, strain SMI1, stronger effect = lower value 0.989 | locus YGR252W, strain gcn5, stronger effect = lower value 1.17 | locus YHR013C, strain ard1, stronger effect = lower value 0.92 | locus YHR027C, strain rpn1, stronger effect = lower value 0.973 | locus YHR030C, strain SLT2, stronger effect = lower value 0.995 and 0.954 | locus YHR079C, strain IRE1 (second series), stronger effect = lower value 0.97 | locus YHR079C, strain IRE1, stronger effect = lower value 0.981 | locus YHR094C, strain hxt1, stronger effect = lower value 0.968 | locus YHR129C, strain ARP1, stronger effect = lower value 0.997 | locus YHR142W, strain chs7, stronger effect = lower value 0.968 | locus YHR200W, strain rpn10, stronger effect = lower value 0.98 | locus YIL066C, strain RNR3, stronger effect = lower value 1.01 | locus YIL073C, strain SPO22, stronger effect = lower value 0.842 | locus YIL125W, strain kgd1, stronger effect = lower value 0.954 | locus YIR030C, strain dcg1, stronger effect = lower value 0.983 | locus YJL092W, strain hpr5, stronger effect = lower value 0.981 | locus YJL095W, strain BCK1 (second series), stronger effect = lower value 0.983 | locus YJL095W, strain BCK1, stronger effect = lower value 1.02 and 0.967 | locus YJL115W, strain asf1, stronger effect = lower value 0.968 | locus YJL129C, strain trk1, stronger effect = lower value 0.98 | locus YJL134W, strain LCB3, stronger effect = lower value 0.985 | locus YJL154C, strain vps35, stronger effect = lower value 0.978 | locus YJL164C, strain tpk1, stronger effect = lower value 0.963 | locus YJL166W, strain qcr8, stronger effect = lower value 1.01 | locus YJL168C, strain set2, stronger effect = lower value 0.977 | locus YJL187C, strain SWE1 (second series), stronger effect = lower value 0.987 | locus YJR043C, strain POL32, stronger effect = lower value 1
